Compound activity (PubChem)
WRN inhibitor: qHTS for Inhibitors of WRN Helicase; AID 651768, 2012; Bifunctional 3'-5' exonuclease/ATP-dependent helicase WRN (Homo sapiens), Q14191; WRN helicase unwinding, fluorescent forked duplex, kinetic; 0.46% of 360,000 active; Potency, µM (series often up to 114 µM), hits mostly inhibitors; further: nearly all actives have a fitted effect of over 55% in size
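Screening of the MLSMR collection measured strand separation of a quenched forked DNA duplex (100 nM) by 20 nM WRN with 2 mM ATP, all final. Compounds were preincubated with enzyme 15 min at room temperature.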
PI5P4Ka inh: qHTS for Inhibitors of phosphatidylinositol 5-phosphate 4-kinase (PI5P4K); AID 652105, 2013; PI5P4Kalpha enzyme, ADP-Glo luminescence, 60 min; active compounds read low; Phosphatidylinositol 5-phosphate 4-kinase type-2 alpha (Homo sapiens), P48426; max response, %; 1.2% of 330,000 active; active means max response of -50% or lower; inconclusive means between -30% and -50%; inactive means -30% or higher; further: value at the top dose of about 77 µM
Target sequence (P48426 whole entry, looked up): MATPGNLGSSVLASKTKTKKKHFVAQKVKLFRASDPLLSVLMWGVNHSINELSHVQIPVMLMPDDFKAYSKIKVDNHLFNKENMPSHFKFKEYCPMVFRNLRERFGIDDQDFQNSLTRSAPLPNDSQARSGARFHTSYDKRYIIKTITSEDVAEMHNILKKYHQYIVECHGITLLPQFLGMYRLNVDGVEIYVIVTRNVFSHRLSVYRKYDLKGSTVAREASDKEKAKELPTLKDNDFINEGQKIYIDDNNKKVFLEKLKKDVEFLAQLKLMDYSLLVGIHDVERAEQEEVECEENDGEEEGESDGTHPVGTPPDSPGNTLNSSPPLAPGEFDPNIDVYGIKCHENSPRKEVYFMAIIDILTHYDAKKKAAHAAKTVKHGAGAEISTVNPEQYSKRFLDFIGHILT
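Single end-point luminescence (ADP-Glo) quantified ADP from PI5P4Kalpha turnover; ATP 5 microM final, 1 h at RT, 0.1% CHAPS and 0.28 mM EGTA in HEPES pH 7.4.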
POLH inh: qHTS for Inhibitors of Polymerase Eta | DNA polymerase eta (Homo sapiens), Q9Y253 | recombinant Pol eta, fluorescent DNA replication assay | Potency, µM (series often up to 114 µM), usual class: inhibitors | 1.2% of 390,000 active | AID 588591, 2011
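Pol eta (10 nM) was preincubated with compounds for 15 min at room temperature, after which fluorescent replication substrate (50 nM final) was added to start the reaction. Fluorescence was read kinetically at 0 and 10 min.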
Pol iota inh: qHTS for Inhibitors of Polymerase Iota | DNA polymerase iota (Homo sapiens), Q9UNA4 | Pol iota fluorescent replication assay, 10 min | Potency, µM (doses to about 115 µM), actives largely listed as inhibitors | 1% of 390,000 active
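Pol iota at 10 nM preincubated 15 min with compounds at room temperature; reaction started with fluorescent substrate, 50 nM final. Fluorescence read kinetically at 0 and 10 min; buffer-only wells as negative control.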
POLK inh: qHTS for Inhibitors of Polymerase Kappa. DNA polymerase kappa (Homo sapiens), Q9UBT6. purified Pol kappa, fluorescent DNA synthesis assay, 10 min. Potency, µM (top dose mostly 107 µM), usual class: inhibitors. 0.53% of 400,000 active
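Activity was followed as the change in fluorescence between reads at 0 and 10 min after starting the reaction with 50 nM substrate. Beforehand, 10 nM polymerase had been preincubated with compound for 15 min at room temperature.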
POLB inh: qHTS Assay for Inhibitors of DNA Polymerase Beta. Pol beta primer extension/strand displacement, fluorescence kinetic. Potency, µM (doses to about 114 µM), hits mostly inhibitors. 1.3% of 340,000 active
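Homogeneous kinetic assay of primer extension and strand displacement by 10 nM Pol beta, preincubated 15 min at room temperature with compound before 50 nM substrate (final) was added. Read at 0 and 10 min; four-parameter Hill fit.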
Of the large screens only hits and unclear results are named; the others gave an inactive call. The list is not random: actives were taken first. Their share in the collection is about 2.8%. Unless noted, the call rests on the fitted dose curve; in most records, active means well fitted curve in the direction sought with a large enough effect; inconclusive means small, poorly fitted or top-dose-only effect, or another doubt; inactive means no such curve, though single readings can be large; an effect the other way counts as inactive or inconclusive.

COc1ccccc1CNC(=O)/C=C/c1ccc(Br)o1	Pol iota inh inconclusive, POLB inh 8.91µM
O=C(N/N=C/c1cccc([N+](=O)[O-])c1O)c1cccs1	PI5P4Ka inh -51
Cc1noc(C)c1C(=O)N1CCC1(C)C(=O)NS(=O)(=O)c1ccccc1Cl (stereo unspecified)	none (no result: POLH inh, Pol iota inh, POLK inh, POLB inh)
Cn1cnnc1SCC(=O)N1N=C2/C(=C/c3ccco3)CCCC2C1c1ccco1 (stereo unspecified)	Pol iota inh inconclusive
Cc1ccc2c(Cl)c(C(=O)NC3CC3)sc2c1	none
O=C(Nc1cccc(C(F)(F)F)c1)C1CCN(S(=O)(=O)c2cccc3nsnc23)CC1	none (no result: WRN inhibitor, PI5P4Ka inh)
CCOC(=O)c1ccc(NC(=O)CSc2ncc(S(=O)(=O)c3ccc(C)c(Cl)c3)c(=O)[nH]2)cc1	POLH inh inconclusive, Pol iota inh inconclusive, POLB inh 89µM (no result: WRN inhibitor, PI5P4Ka inh)
O=C(c1cccc(NS(=O)(=O)c2ccccc2)c1)N1CCCCC1	none (no result: POLB inh)
COc1ccccc1CNC(=O)c1cc(S(=O)(=O)N2CCN(c3ccccc3)CC2)ccc1Cl	WRN inhibitor inconclusive, Pol iota inh 89µM, POLK inh inconclusive (no result: POLB inh)
O=C(O)c1ccc([N+](=O)[O-])cc1-c1cc([N+](=O)[O-])ccc1C(=O)O	none (no result: POLB inh)
Cc1nnc(SCC(=O)Nc2sc3c(c2C(=O)c2ccccc2)CCCC3)s1	none
O=C(OCCOCCO)c1ccccc1Nc1cccc(C(F)(F)F)c1	none (no result: WRN inhibitor, PI5P4Ka inh, POLH inh, Pol iota inh, POLB inh)
CC1=CC(=O)C(C(C)C)=C/C1=C(\c1cc(C(C)C)c(OP(=O)(O)O)cc1C)c1ccccc1C(=O)O	POLH inh 79µM, POLB inh 50µM
COc1ccc(-c2csc(NC(=O)CSc3nc(C)nc4sc(C(=O)O)c(C)c34)n2)cc1	WRN inhibitor inconclusive, PI5P4Ka inh inconclusive, POLH inh 22µM, Pol iota inh inconclusive, POLK inh 32µM, POLB inh 7.1µM
Cc1ccc2c(c1)C(c1ccccc1)N(C(=O)c1ccc(Br)cc1)CC(=O)N2 (stereo unspecified)	none
O=C(O)c1ccccc1N/C=C\[N+](=O)[O-]	POLH inh inconclusive, Pol iota inh inconclusive, POLB inh 25µM
O=C(CSC(=S)N1CCOCC1)c1cc2ccccc2oc1=O	Pol iota inh inconclusive
COc1ccccc1NC(=O)Cn1cc(S(=O)(=O)Cc2ccccc2)c2ccccc21	POLH inh 79.4µM, POLB inh inconclusive (no result: WRN inhibitor, PI5P4Ka inh)
CCc1nc2scc(-c3cccs3)c2c(=O)o1	POLH inh inconclusive, Pol iota inh inconclusive, POLB inh 31.6µM
O=c1c2c(-c3ccco3)csc2nc(SCc2cn3cccnc3n2)n1-c1ccccc1	WRN inhibitor 56µM, PI5P4Ka inh -67, POLH inh 11µM, Pol iota inh inconclusive
COc1ccc(C(=O)N/C(=C\c2ccc(OC)c(OC)c2)C(=O)N2CCCCC2)cc1	none
CC(C)Cc1nn2c(=O)cc(COC(=O)c3cccc(NC(=O)c4cccs4)c3)nc2s1	none (no result: WRN inhibitor, PI5P4Ka inh)
Cc1ccc(-c2nn(-c3ccccc3)cc2/C=C/C(=O)O)o1	Pol iota inh inconclusive
Cc1ccccc1C(=O)O/N=C(\N)c1cccc([N+](=O)[O-])c1	POLB inh inconclusive (no result: PI5P4Ka inh)
C/C(=N\Nc1ccc(Cl)c(C(=O)O)c1)c1ccc(N2CCOCC2)cc1	PI5P4Ka inh inconclusive, POLH inh 28µM, Pol iota inh inconclusive, POLK inh inconclusive
COc1ccccc1/C=C(/CC(=O)NCc1ccccc1)c1nc2ccccc2s1	PI5P4Ka inh inconclusive, POLH inh inconclusive, POLB inh 20µM
COc1ccc(S(=O)(=O)Nc2ccc(F)cc2)cc1N(C)S(=O)(=O)c1ccc(Cl)cc1	Pol iota inh 89µM (no result: PI5P4Ka inh)
Cc1nc2c(C)c(C)c(C)c(C)c2nc1C	none
Cc1nc(SCC(=O)c2cccc([N+](=O)[O-])c2)n[nH]1	WRN inhibitor inconclusive, PI5P4Ka inh -63
Cc1ccc2nc3sc(C(=O)NCc4ccco4)c(N)c3cc2c1	POLH inh inconclusive, POLB inh inconclusive
